Screening data as filed in PubChem BioAssay.
Measles CPE: protection of cells from measles virus; Measles virus-infected cells, CPE protection, absorbance; protection (pct of control), % at 4 µM; 140,000 tested, 1.5% active; in the data active means protection mostly above about 24%, no sharp cut-off; inactive means mostly below about 26%
CYP2C19 inhib: blocks human cytochrome P450 2C19; CYP2C19 Supersomes, luciferin-H EGE luminescence, 30 min; inhibition, % at 5 µM; 96,000 tested, 21% active; AID 778; P33261;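 active means CYP2C19 inhibition above a set limit at 5 µM in the primary screen, cut at about 50% in these data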;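 further: plate controls were negative control wells for no effect and 2.5 mM tranylcypromine positive control for full effect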
Target sequence (P33261 whole entry, looked up): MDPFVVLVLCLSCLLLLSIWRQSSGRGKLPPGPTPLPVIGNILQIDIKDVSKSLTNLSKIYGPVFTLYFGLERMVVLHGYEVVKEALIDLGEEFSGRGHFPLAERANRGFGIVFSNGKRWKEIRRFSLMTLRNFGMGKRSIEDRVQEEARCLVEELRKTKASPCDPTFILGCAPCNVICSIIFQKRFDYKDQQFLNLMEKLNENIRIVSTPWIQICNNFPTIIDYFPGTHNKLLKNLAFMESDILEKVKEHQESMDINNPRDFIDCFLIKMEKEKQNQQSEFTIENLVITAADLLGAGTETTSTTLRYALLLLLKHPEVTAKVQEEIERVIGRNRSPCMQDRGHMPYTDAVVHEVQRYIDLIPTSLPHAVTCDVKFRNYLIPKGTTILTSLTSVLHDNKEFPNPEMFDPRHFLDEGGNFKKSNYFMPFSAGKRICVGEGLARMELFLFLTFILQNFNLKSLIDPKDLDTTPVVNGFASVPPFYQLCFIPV
CYP2C9 activ: CYP2C9 (human) activation; activation factor at 5 µM; 96,000 tested, 1.4% active; P11712; recombinant CYP2C9, luciferin-H conversion, luminescence; active compounds read high; factor 1 = untreated enzyme, 0 = blocked;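 active means activation factor of 2 or more for CYP2C9 at a 5 µM dose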;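 further: 0 = sulfaphenazole-blocked wells and 1 = vehicle-only wells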
CYP2C9 inhib: human CYP2C9 inhibition; P11712; inhibition, % at 5 µM; CYP2C9 Supersomes, luciferin-H conversion, luminescence; 96,000 tested, 20% active;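 active means blocking of liver enzyme CYP2C9 beyond about 50% at 5 µM, limit read from the data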
CYP2C19 activ: increases human CYP2C19 enzyme activity. recombinant CYP2C19, luciferin-H EGE luminescence; active compounds read high; 0 = fully inhibited enzyme, 1 = untreated enzyme. activation factor at 5 µM. 96,000 tested, under 10 active. AID 1025;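 active means activation factor of at least 2 at 5 µM in the primary screen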;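 further: 0 = wells with 2.5 mM tranylcypromine and 1 = vehicle-only wells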
An asterisk follows results filed as active. Hits are enriched below; roughly 22% of the tested compounds scored in any of these assays.

O=C1c2ccccc2C(=O)C12OC2c1ccc(Cl)cc1 (stereo not drawn) was read as Measles CPE 3.
For Cc1ccc(C(CC(=O)N2CCOCC2)c2ccco2)cc1 (stereo not drawn) the results were Measles CPE 10, CYP2C19 inhib 84*, CYP2C9 activ 0.8, CYP2C9 inhib 22 and CYP2C19 activ 0.2.
O=C(Nc1cccc2ccccc12)/C(=C/c1cccc([N+](=O)[O-])c1)NC(=O)c1cccs1 was read as Measles CPE 13.
Screening CC(=O)NCc1nc2ccccc2n1Cc1ccccc1C returned Measles CPE 7, CYP2C19 inhib 16, CYP2C9 activ 1.1, CYP2C9 inhib -8 and CYP2C19 activ 0.8.
Screening CC1(C)CC(=O)C=C(Nc2ccc(Br)cn2)C1 returned Measles CPE 6, CYP2C19 inhib 15, CYP2C9 activ 1, CYP2C9 inhib -1 and CYP2C19 activ 0.8.
For O=C1c2cccc3cccc(c23)N1Cc1ccc(F)cc1 the results were Measles CPE 21.
`Cc1ccc(Cl)cc1NC1=C/C(=N\S(=O)(=O)c2cccs2)c2ccccc2C1=O` gave Measles CPE 5, CYP2C19 inhib 66*, CYP2C9 activ 0.1, CYP2C9 inhib 92* and CYP2C19 activ 0.3.
Screening CCOc1ccc(-c2nnc(NC(=O)CCCOc3cccc(C)c3)o2)cc1 returned Measles CPE 0, CYP2C19 inhib 15, CYP2C9 activ 0.6, CYP2C9 inhib 36 and CYP2C19 activ 0.8.
O=C(N/N=C/c1ccccc1)c1sccc1OCc1ccc(F)cc1 was read as Measles CPE 3, CYP2C19 inhib 37, CYP2C9 activ 0.3, CYP2C9 inhib 70* and CYP2C19 activ 0.6.
CCOC(=O)C1=C(C)N(C)C(=S)NC1c1ccc(Cl)cc1Cl (stereo not drawn) was read as Measles CPE 11.
For CCCCOc1ccc(CONS(=O)(=O)c2ccc(NC(C)=O)cc2)cc1Cl the results were Measles CPE 2.
`COc1ccc(CNC(=O)C(c2ccc(C)cc2)N(Cc2cccs2)C(=O)c2ccc3c(c2)OCCO3)cc1` (stereo not drawn) gave Measles CPE 4, CYP2C19 inhib 66*, CYP2C9 activ 0.5, CYP2C9 inhib 49 and CYP2C19 activ 0.3.
CC1=C(C(N)=O)C(c2ccc(Cl)cc2Cl)n2ncnc2N1 (stereo not drawn) was read as Measles CPE 7, CYP2C19 inhib 51*, CYP2C9 activ 1.1, CYP2C9 inhib -5 and CYP2C19 activ 0.5.
Screening CCOC(=O)Cc1csc(NC(=O)c2sc3nc4ccc(CC)cc4cc3c2N)n1 returned Measles CPE 9, CYP2C19 inhib 41, CYP2C9 activ 0.4, CYP2C9 inhib 63* and CYP2C19 activ 0.6.
For COCC(=O)N(C)c1nnc(-c2ccc([N+](=O)[O-])cc2)s1 the results were Measles CPE 33, CYP2C19 inhib 9, CYP2C9 activ 0.9, CYP2C9 inhib 10 and CYP2C19 activ 0.9.
CN1CCN(C(=S)SCC(=O)Nc2nc(-c3ccccc3)c(-c3ccccc3)o2)CC1 was read as Measles CPE 8.
Screening O=C(NNC(=O)c1ccccc1Br)c1ccc(Cl)cc1 returned Measles CPE 18, CYP2C19 inhib 16, CYP2C9 activ 1.3, CYP2C9 inhib -26 and CYP2C19 activ 0.8.
Screening O=C(Cn1c(=O)oc2cc(S(=O)(=O)N3CCCC3)ccc21)N1CCN(c2ccccc2)CC1 returned Measles CPE 26, CYP2C19 inhib -9, CYP2C9 activ 0.8, CYP2C9 inhib 17 and CYP2C19 activ 1.1.
For NC(=O)COc1ccc(NC(=O)OCc2ccccc2)cc1 the results were Measles CPE 7, CYP2C19 inhib 19, CYP2C9 activ 0.9, CYP2C9 inhib 7 and CYP2C19 activ 0.8.
`Cc1cccc(NC(=O)CCSc2nc(C)cc(C)n2)c1` gave Measles CPE 6, CYP2C19 inhib 52*, CYP2C9 activ 2.7*, CYP2C9 inhib -169 and CYP2C19 activ 0.5.
COCC(C)n1c(C)cc(C(=O)COC(=O)c2ccc3ncsc3c2)c1C (stereo not drawn) was read as Measles CPE 7, CYP2C19 inhib 78*, CYP2C9 activ 1.8, CYP2C9 inhib -79 and CYP2C19 activ 0.2.
`NC(=O)c1cc(Cc2ccccc2)sc1NC(=O)c1ccco1` gave Measles CPE 13, CYP2C19 inhib 17, CYP2C9 activ 0.4, CYP2C9 inhib 56* and CYP2C19 activ 0.8.
`O=C(NCCc1c[nH]c2ccccc12)C1Cc2ccccc2CN1C(=O)c1ccco1` (stereo not drawn) gave Measles CPE 5, CYP2C19 inhib 95*, CYP2C9 activ 0.4, CYP2C9 inhib 63* and CYP2C19 activ 0.
